Bioassay records deposited in PubChem BioAssay by National Center for Advancing Translational Sciences (NCATS).
This is a sample that favours compounds with a hit; in the whole collection about 11% have one here.
AmpC inh no detg: blocks E. coli AmpC beta-lactamase in detergent-free assay | AmpC nitrocefin hydrolysis, absorbance 480 nm, 0.0001% Triton | AID 485341 | P00811 | actives 0.52% (n = 330,000) | Potency, µM (top dose mostly 57.1 µM), inactives show top-dose activity change, negative = inhibition, hits mostly inhibitors;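 note: plate controls were no compound for no effect and no enzyme for full effect; nearly all actives have a fitted effect of over 20% in size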
Target sequence (P00811 whole entry, looked up): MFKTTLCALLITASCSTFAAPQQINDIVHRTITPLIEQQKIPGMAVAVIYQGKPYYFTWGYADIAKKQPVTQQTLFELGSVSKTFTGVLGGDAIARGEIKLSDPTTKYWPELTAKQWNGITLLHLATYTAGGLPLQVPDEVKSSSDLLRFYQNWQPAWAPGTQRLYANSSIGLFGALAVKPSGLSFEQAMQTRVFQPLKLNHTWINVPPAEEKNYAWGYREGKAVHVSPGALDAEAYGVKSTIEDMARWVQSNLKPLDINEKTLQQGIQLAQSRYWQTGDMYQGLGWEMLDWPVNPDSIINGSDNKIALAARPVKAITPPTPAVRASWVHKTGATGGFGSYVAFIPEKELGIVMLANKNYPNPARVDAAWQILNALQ
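AmpC (5.3 nM in the dispensed reagent) in 20 mM phosphate pH 7.0 with 0.01% (detergent screen) or 0.0001% Triton X-100 was preincubated with compounds for 15 min at room temperature. Nitrocefin was then added from an 800 uM solution, and hydrolysis was followed at 480 nm.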
Pf growth 96h: P. falciparum growth inhibition at 96 hour, primary screen for plastid delayed-death inhibitors. P. falciparum luciferase reporter growth, 96 h. Potency, µM (doses to about 28.7 µM), without a hit: at the highest dose activity change, negative = inhibition, most hits filed as inhibitors. actives 6.9% (n = 320,000). AID 504834
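Parasite growth measured via integrated firefly luciferase reporter in P. falciparum. Infected erythrocytes at 2% hematocrit, 0.05% parasitemia final were treated 96 hours at 37 C under 5% CO2, and luminescence was read.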
Pf growth 48h: P. falciparum growth inhibition at 48 hours (one generation). P. falciparum luciferase growth in erythrocytes, 48 h. Potency, µM (top dose mostly 28.7 µM), for inactives: at the highest dose activity change, negative = inhibition, actives largely listed as inhibitors. actives 5.9% (n = 310,000)
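Cell-based growth assay: transgenic P. falciparum expressing firefly luciferase, cultured in red cells within RPMI 1640 containing 0.5% w/v Albumax, 24 mM bicarbonate and gentamycin. A drop in luciferase activity indicates inhibition.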
AMA1 RON2 block: AMA1-RON2 (P. falciparum) interaction inhibition. AlphaScreen AMA1-biotinylated RON2 peptide binding. Potency, µM (titrated, usually from 58.2 µM), for the others: top-dose activity change, negative = inhibition, actives largely listed as inhibitors. actives 0.2% (n = 360,000). AID 720542;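 note: 0% = vehicle wells and -100% = peptide control; nearly all actives have a fitted effect of over 45% in size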
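AMA1 (3D7) with his tag at 25 nM final met compounds first, then biotinylated RON2 peptide at 25 nM; detection used donor plus acceptor beads, 10 µg/mL apiece, read by AlphaScreen after 30 min at room temperature.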
HCV inhibitor: blocks hepatitis C virus; Huh7.5.1 HCVcc-Cre infection, luciferase reporter, 44 h; Potency, µM (titrated, usually from 41.8 µM), for inactives: top-dose activity change, negative = inhibition, hits mostly inhibitors; actives 3.4% (n = 340,000)
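Infectious HCV cell culture screen: compound-treated cells (1,000/well, pre-plated 4 h) are infected with HCVcc-Cre at roughly 0.5 moi and grown 44 h. Infection is quantified by luciferase signal after 15 min substrate incubation at room temperature.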
AmpC inh detg: blocks E. coli AmpC beta-lactamase in detergent assay. AmpC hydrolysis of nitrocefin, absorbance 480 nm, 0.01% Triton. Potency, µM (doses to about 114 µM), inactives show at the highest dose activity change, negative = inhibition, hits mostly inhibitors. actives 0.041% (n = 370,000). AID 485294;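 note: 0% = no-compound wells and -100% = no-enzyme wells; nearly all actives have a fitted effect of over 25% in size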
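20 mM phosphate pH 7.0 + 0.01% (detergent screen) or 0.0001% Triton X-100; 5.3 nM AmpC reagent; cpd preinc 15 min RT; nitrocefin (800 uM stock) to start; A480 q20 s × 4 min; Activity was normalised to no-enzyme and no-compound control wells.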
* marks the source's active call; other numbers are inactive results; [ ] = remark or other dose. Calls come from the whole dose curve; as a rule, active = well fitted curve in the direction sought with a large enough effect; inconclusive = small, poorly fitted or top-dose-only effect, or another doubt; inactive = no such curve, though single readings can be large; an effect the other way counts as inactive or inconclusive. Unless noted, % is set by controls: 0 for no effect and ±100 for the full control effect; potency is the fitted concentration of half-maximal effect.

What do the screens show for `Cc1ccccc1CN1c2ccccc2-c2nc(SCC(=O)NCCc3ccccc3)ncc2S1(=O)=O`?
AmpC inh detg: -7%

How did Cc1ccc(S(=O)(=O)N2CCN(c3ncnc4scc(-c5ccccc5)c34)CC2)cc1 do in these assays?
AmpC inh no detg: 34%; AMA1 RON2 block: 2%[11.6 µM]; HCV inhibitor: inconclusive

What do the screens show for `Cc1ccccc1COC(=O)CCC1=NS(=O)(=O)c2ccccc2N1`?
AmpC inh no detg: -22%; Pf growth 96h: 12µM*; Pf growth 48h: -8%; AMA1 RON2 block: 6%; HCV inhibitor: inconclusive; AmpC inh detg: 2%

How did Cc1ccsc1/C=C/C1=Cc2c(sc(NC(=O)CSc3n[nH]c(N)n3)c2C#N)C(C)(C)C1 do in these assays?
AmpC inh no detg: -59%; Pf growth 96h: 8.3µM*; AMA1 RON2 block: 18%; HCV inhibitor: 11µM*; AmpC inh detg: -10%

How did COc1ccc(-n2nc(C(=O)NCCc3cccc(C)c3)c3c4ccccc4n(C)c3c2=O)cc1Cl do in these assays?
AmpC inh detg: -1%

How did COc1ccc(NS(=O)(=O)c2cccc(NC(=O)NCCCl)c2)cc1 do in these assays?
AmpC inh no detg: inconclusive; Pf growth 96h: inconclusive; Pf growth 48h: -18%; AMA1 RON2 block: 6%; HCV inhibitor: 7.9µM*; AmpC inh detg: -3%

Results for CCOc1ccc(NC(=O)Cn2c(=O)oc3cc(S(=O)(=O)NC4CCCC4)ccc32)cc1 ?
AmpC inh detg: -4%

How did O=S(=O)(c1ccccc1)[C@@]1(c2ccccc2)C[C@@H]2ON=C(c3cccc(-c4ccccc4)c3)[C@@H]2C1 do in these assays?
AmpC inh no detg: -41%; Pf growth 96h: inconclusive; Pf growth 48h: 7.4µM*; AMA1 RON2 block: -6%; HCV inhibitor: -28%; AmpC inh detg: -10%

What do the screens show for `CN(C)S(=O)(=O)Oc1ccccc1C(=O)Nc1cccc(C(F)(F)F)c1`?
AmpC inh no detg: -9%; Pf growth 96h: 0%; Pf growth 48h: inconclusive; AMA1 RON2 block: 30%; HCV inhibitor: -10%; AmpC inh detg: -5%

What do the screens show for `c1ccc2c(CNC3CCCCCC3)c[nH]c2c1`?
AmpC inh no detg: -8%; Pf growth 96h: 10µM*; AMA1 RON2 block: 13%; HCV inhibitor: 8%; AmpC inh detg: inconclusive

How did Cc1ccc(S(=O)(=O)Nc2c(C)nn(C)c2C)cc1C do in these assays?
AmpC inh no detg: 1%; Pf growth 96h: -2%; Pf growth 48h: -13%; AMA1 RON2 block: 9%; HCV inhibitor: 0.56µM*; AmpC inh detg: -4%

What do the screens show for `Cc1ccc(S(=O)(=O)NC(=O)Nc2nnc(C)s2)cc1`?
AmpC inh no detg: 0.4µM*; Pf growth 96h: 15%; Pf growth 48h: -7%; AMA1 RON2 block: -8%; HCV inhibitor: 12%; AmpC inh detg: 2%

Results for O=C(CN(Cc1cccs1)C(=O)CSc1nnc(COc2ccccc2)o1)NC1CCCCC1 ?
AmpC inh no detg: -7%; Pf growth 96h: 8%; Pf growth 48h: 13µM*; AMA1 RON2 block: 12%; HCV inhibitor: -10%; AmpC inh detg: -10%

What do the screens show for `COC(=O)c1ccc(C(=O)Nc2ccc(F)cc2)cc1`?
AmpC inh no detg: -1%; Pf growth 96h: 146%; Pf growth 48h: 67%; AMA1 RON2 block: -1%; HCV inhibitor: 7.1µM*; AmpC inh detg: -14%

How did CCC(C(=O)NCCc1cc(OC)ccc1OC)n1nc(C)c2sc3ccccc3c2c1=O (stereo unspecified) do in these assays?
AmpC inh detg: -1%

How did CC(C)(C)c1ccc(-c2nnc(-c3ccccc3NC(=O)c3cccc(C(F)(F)F)c3)o2)cc1 do in these assays?
AmpC inh detg: -1%

What do the screens show for `C/C(=N/NC(=O)c1ccc(C)s1)c1cccc(NC(=O)c2ccoc2C)c1`?
AmpC inh no detg: -18%; Pf growth 96h: -10%; Pf growth 48h: 5%; AMA1 RON2 block: 22%; HCV inhibitor: 11µM*; AmpC inh detg: 15%

What do the screens show for `CCOC(=O)c1cccc(NC(=O)CCS(=O)(=O)c2ccc3c(c2)CCN3C(=O)CC)c1`?
AmpC inh detg: 0%

What do the screens show for `O=C1C(Cc2ccccc2)Nc2ncnc(N3CCOCC3)c2N1Cc1ccc(Cl)cc1` (stereo unspecified)?
AmpC inh no detg: -4%; Pf growth 96h: 0%; Pf growth 48h: 9.3µM*; AMA1 RON2 block: 10%; HCV inhibitor: 14%; AmpC inh detg: 0%

Results for O=C1Nc2ccccc2/C1=C\c1cccn1-c1ccc(OC(F)(F)F)cc1 ?
AmpC inh no detg: -41%; Pf growth 96h: -17%; Pf growth 48h: inconclusive; AMA1 RON2 block: inconclusive; HCV inhibitor: 0.56µM*; AmpC inh detg: -13%

Results for C=CC[C@H](CC(=O)N(CCO)Cc1ccccc1)C(=O)N[C@@H](COC(=O)[C@@H](CC=C)CC(=O)OC(C)(C)C)Cc1c[nH]c2ccccc12 ?
AmpC inh no detg: 166%; AMA1 RON2 block: -12%; HCV inhibitor: inconclusive

What do the screens show for `O=C(CSc1nc2ccccc2o1)N1c2ccccc2Sc2ccccc21`?
AmpC inh no detg: -3%; Pf growth 96h: 53%; Pf growth 48h: inconclusive; AMA1 RON2 block: -15%; HCV inhibitor: inconclusive; AmpC inh detg: -15%

Results for COc1ccccc1CNS(=O)(=O)c1cc(C(=O)Nc2cccc(C(F)(F)F)c2)ccc1F ?
AmpC inh detg: 9%

Results for COc1cccc(/C=C(/C(=O)OCC(=O)NC2CCCC(C)C2C)c2ccccc2)c1 (stereo unspecified) ?
AmpC inh no detg: -24%; Pf growth 96h: inconclusive; Pf growth 48h: 13µM*; AMA1 RON2 block: -4%; HCV inhibitor: inconclusive; AmpC inh detg: 1%

Results for Cc1cc(C)c(C)c(S(=O)(=O)ON2C(=O)c3ccccc3C2=O)c1C ?
AmpC inh no detg: -41%; Pf growth 96h: 82%; Pf growth 48h: 7%; AMA1 RON2 block: -4%; HCV inhibitor: inconclusive; AmpC inh detg: 56µM*
